Results reported in PubChem BioAssay AID485346 (Sanford-Burnham Center for Chemical Genomics, 2010).
Among all 330,000 compounds or so, about 10,000 (3%) were called active. What follows is part of a selection rich in actives, with near analogues and random picks from the rest. Values without a mark were called inactive.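 The calls were made as follows: active = inhibition of at least 50% at 8 µM in the primary screen; inactive = the rest.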

Target: Protein Mdm4 (Homo sapiens) + E3 ubiquitin-protein ligase Mdm2 (Homo sapiens) (UniProt O15151+Q00987)
Experiment: disruptors of Mdm2/MdmX RING complex – cell-based, luminescence, split luciferase, SaOS-2, uHTS, primary screen (AID 485346)
Conditions: SaOS-2 split-luciferase Mdm2/MdmX complementation, at 8 µM, hits give high values

Sequence of Protein Mdm4 (Homo sapiens) + E3 ubiquitin-protein ligase Mdm2 (Homo sapiens) (O15151 whole entry, looked up): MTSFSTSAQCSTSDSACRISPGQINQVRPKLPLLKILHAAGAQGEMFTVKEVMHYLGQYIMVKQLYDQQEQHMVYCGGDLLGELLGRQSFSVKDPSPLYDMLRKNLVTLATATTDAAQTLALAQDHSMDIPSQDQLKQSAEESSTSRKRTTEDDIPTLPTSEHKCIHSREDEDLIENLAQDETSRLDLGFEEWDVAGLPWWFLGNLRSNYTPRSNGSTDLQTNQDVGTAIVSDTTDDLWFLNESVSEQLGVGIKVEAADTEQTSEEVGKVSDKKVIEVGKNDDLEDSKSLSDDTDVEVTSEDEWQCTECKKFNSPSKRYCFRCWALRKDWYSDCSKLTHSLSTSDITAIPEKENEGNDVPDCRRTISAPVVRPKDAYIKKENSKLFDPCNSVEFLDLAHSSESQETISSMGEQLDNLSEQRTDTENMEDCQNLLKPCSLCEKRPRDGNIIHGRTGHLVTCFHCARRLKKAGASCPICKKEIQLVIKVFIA
Sequence of Protein Mdm4 (Homo sapiens) + E3 ubiquitin-protein ligase Mdm2 (Homo sapiens) (Q00987 whole entry, looked up): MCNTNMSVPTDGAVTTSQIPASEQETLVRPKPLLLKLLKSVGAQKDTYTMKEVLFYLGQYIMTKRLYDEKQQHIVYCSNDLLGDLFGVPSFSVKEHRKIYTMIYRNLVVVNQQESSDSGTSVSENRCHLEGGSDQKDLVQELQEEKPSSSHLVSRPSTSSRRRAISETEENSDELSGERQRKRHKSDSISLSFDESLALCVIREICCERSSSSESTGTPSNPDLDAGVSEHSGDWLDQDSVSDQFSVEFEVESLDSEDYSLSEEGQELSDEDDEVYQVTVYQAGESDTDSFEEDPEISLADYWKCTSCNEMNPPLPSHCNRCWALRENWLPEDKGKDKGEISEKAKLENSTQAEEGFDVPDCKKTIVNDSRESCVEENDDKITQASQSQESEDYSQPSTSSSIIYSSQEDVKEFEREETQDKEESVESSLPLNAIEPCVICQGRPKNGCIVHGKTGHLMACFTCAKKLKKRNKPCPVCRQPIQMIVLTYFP

Row | Structure (SMILES) | inhibition
1 | CC(Cc1ccccc1)NCCC(c1ccccc1)c1ccccc1 (stereo not given) | 63% (active)
2 | CNC(=S)N/N=C1\C2CN3CCN(C2)CC1(c1ccccc1)C3 | -27.4%
3 | O=C(Nc1cccc2ccccc12)N1CCC2(CC1)OCCO2 | -30%
4 | CCC(=O)c1ccc(OCC(=O)N2CCN(CC(=O)Nc3ccc(C)cc3)CC2)cc1 | 30%
5 | COC(=O)[C@@H]1C(OC(=O)c2ccccc2)CC2CCC1N2C (stereo not given in full) | 5.75%
6 | COc1ccc(C2N3CC(C)(C)CN23)cc1 (stereo not given) | 4.71%
7 | COC1=CC=C2[C@H]3Cc4ccc(OC)c5c4[C@@]2(CCN3C)C1O5 (stereo not given in full) | 11%
8 | COC(=O)C1=C(c2ccc(F)cc2OCc2ccccc2)C[C@@H]2CC[C@H]1N2C(=O)NCc1ccc(C(C)(C)C)cc1 | 48.4%
9 | CN(C)CCN(CC1CCCN(Cc2ccccc2F)C1)C(=O)Cc1ccc(F)c(F)c1 (stereo not given) | 15.4%
10 | COc1ccccc1N=C1SCCCN1C | -4.32%
11 | Cc1nc2ccccc2c(=O)n1-c1ccc(Cl)cc1Cl | -13.3%
12 | COc1ccc2[nH]c3c(c2c1)CCN[C@H]3C | 9.11%
13 | Cc1ccc(C)c(NC2=NCCCS2)c1 | 11.6%
14 | COC(=O)C1=C(c2ccc(F)cc2OCc2ccccc2)C[C@@H]2CC[C@H]1N2C(=O)NCc1ccc(Cl)cc1 | 55.7% (active)
15 | Cc1cc2ccccn2c1C(C[N+](=O)[O-])c1c(F)cccc1Cl (stereo not given) | 97.4% (active)
16 | c1ccc2sc(C3CCCNC3)nc2c1 (stereo not given) | -26.6%
17 | O=C1NC(=O)C(C/C=C/c2ccccc2)C(=O)N1 | -4.93%
18 | CC(=O)c1ccc(OC(NC(=O)Cc2ccccc2)C(Cl)(Cl)Cl)cc1 (stereo not given) | 6.38%
19 | CN(C)c1nc(N(C)C)nc(N(C#N)CCCl)n1 | 28.9%
20 | CCOP(=O)(OCC)C(NC(=O)c1ccc(C)cc1)C(Cl)(Cl)Cl (stereo not given) | -8.99%
21 | CCOc1ccc(C2SCC(=O)Nc3c2c(C)nn3C2CCOC(C)(C)C2)cc1 (stereo not given) | 3.37%
22 | COC(=O)C1=C(c2ccc(-c3ccccc3)c(F)c2)C[C@@H]2CC[C@H]1N2C(=O)NCc1ccc(F)cc1 | 21.7%
23 | COC(=O)C1=C(c2cccc(OCc3ccccc3)c2)C[C@@H]2CC[C@H]1N2C(=O)NNCc1ccccc1 | 29.6%

Row | Structure (SMILES) | inhibition
24 | C/C(=N/O)c1ccc2ccc3ccccc3c2c1 | -52.9%
25 | CC(=C1C(=O)c2ccccc2C1=O)N1CCN(CCN=Cc2c(O)n(C)c(=O)n(C)c2=O)CC1 | -1.58%
26 | N#CC1=C(N)Oc2c(c(=O)oc3ccccc23)C1c1ccccc1OC(=O)c1cccs1 (stereo not given) | 62.3% (active)
27 | c1ccc(CCNC2CCCCCC2)cc1 | 24.6%
28 | O=C(c1cc2nc(-c3ccccc3)cc(-c3ccccc3)n2n1)N1CCC2(CC1)OCCO2 | 55.7% (active)
29 | CCOP(=O)(OCC)C(NC(=O)c1ccc(OC)cc1)C(Cl)(Cl)Cl (stereo not given) | 16.4%
30 | CC(=O)N(C1=NCCCS1)c1ccccc1F | 14.4%
31 | O=c1c2ccccc2nc(/C=C/c2ccc(F)cc2)n1-c1ccccc1O | 60.9% (active)
32 | CCNc1nc2[nH]c(=O)c3c(c2s1)OC(N)=C(C#N)C3c1cccs1 (stereo not given) | 17.9%
33 | CC[C@H]1CC2CN3CCc4c([nH]c5ccccc45)C(C(=O)OC)(C2)C13 (stereo not given in full) | 33.7%
34 | CC(C)n1c(=O)c(C=Nc2ccc(Br)cc2)c(O)n(Cc2ccco2)c1=O | -33.1%
35 | COC(=O)C1=C(c2ccc(F)cc2OCc2ccccc2)C[C@@H]2CC[C@H]1N2C(=O)NCc1ccc(OC)c(OC)c1 | 14.8%
36 | COc1ccc(CCn2c(O)c(C=NCCCn3ccnc3)c(=O)[nH]c2=O)cc1OC | -17.9%
37 | Cc1ccc(-c2cc(C(=O)N3CCC4(CC3)OCCO4)no2)cc1 | -32.3%
38 | CNC(=O)O/N=C(\N)Cc1csc2ccccc12 | 78.8% (active)
39 | CCCCC(=O)N/N=C/c1c(O)n(CCC2=CCCCC2)c(=O)[nH]c1=O | 50.4% (active)
40 | CC(C)c1c(CN(C)C(C)Cc2ccccc2)n(C)n(-c2ccccc2)c1=O (stereo not given) | -0.74%
41 | NCCc1ccc(S(=O)(=O)F)cc1 | 5.92%
42 | CCCCC(=O)N/N=C/c1c(O)n(CC)c(=S)n(CC)c1=O | 10.6%
43 | CNCC(O)c1cc(F)c(OCc2ccccc2)c(OCc2ccccc2)c1F (stereo not given) | 86.6% (active)
44 | CCCCn1c(=O)c(C(=O)Nc2ccccc2Cl)c(O)c2ccccc21 | 37.6%
45 | COc1cccc(N2C(=O)NC(=O)/C(=C\c3ccc([N+](=O)[O-])s3)C2=O)c1 | 7.01%
46 | CC[N+]1(C)CCCC(OC(=O)C(O)(c2ccccc2)c2ccccc2)C1 (stereo not given) | 12.9%

Row | Structure (SMILES) | inhibition
47 | COC(=O)C1=C(c2ccc(F)cc2OCc2ccccc2)C[C@@H]2CC[C@H]1N2C(=O)NCc1ccc2[nH]ccc2c1 | 52.5% (active)
48 | CCOP(=O)(OCC)C(O)c1ccc(OC)cc1OC (stereo not given) | 19.2%
49 | Cc1cc(=O)oc2c(C)c(OCC(=O)N3CCN(Cc4ccc5c(c4)OCO5)CC3)ccc12 | 1.14%
50 | OC1/C(=C/c2ccc(C(F)(F)F)cc2)N2CCC1CC2 (stereo not given) | 17.5%
51 | Cc1cc(N2C(=O)C3CCCN3C2c2ccc(Cl)c(Cl)c2)no1 (stereo not given) | -4.12%
52 | CCCCCn1c(=O)c(C(=O)NCc2ccccc2)c(O)c2ccccc21 | 62.6% (active)
53 | CN1CCN(/N=C/c2c[nH]c3ccccc23)CC1 | -22.1%
54 | CC1(C)Cc2c(C#N)c(N3CCNCC3)nc(-c3ccco3)c2CS1 | 62% (active)
55 | Cc1ccc(Cn2nnnc2CN2CCC(n3nnc4ccccc43)CC2)cc1 | 26.2%
56 | O=C1C2(Cl)C3(Cl)C4(Cl)C(Cl)(Cl)C5(Cl)C3(Cl)C1(Cl)C5(Cl)C24Cl (stereo not given) | 99.3% (active)
57 | CCOc1ccc(-c2cc(C)[n+](CCN(CC)CC)c(-c3ccc(OCC)cc3)c2)cc1 | 90.7% (active)
58 | CC(=NCc1ccc2c(c1)OCO2)c1c(O)[nH]c(=O)[nH]c1=O | -16%
59 | CCCCCCCCCCCCn1ccc(=N)cc1 | 97.2% (active)
60 | CC12CN3CC(C)(CN(C1)C3c1cccs1)C2 (stereo not given) | -26.1%
61 | C[C@]12CC[C@H](O)C[C@H]1CC[C@@H]1C2CC[C@]2(C)[C@@H](C3=CC(=O)OC3)[C@@H](O)C[C@]12O (stereo not given in full) | 45.4%
62 | COC(=O)C1=C(c2ccccc2OCc2ccccc2)C[C@@H]2CC[C@H]1N2C(=O)NCc1ccc(OC)cc1 | 12.6%
63 | O=C1NC(=O)N(CCc2ccc(F)cc2)C(=O)/C1=C/C=C/c1ccccc1 | 99.4% (active)
64 | CCCCC(=O)N/N=C/c1c(O)n(-c2ccccc2)c(=O)[nH]c1=O | 10.7%
65 | CC(Cc1ccccc1)NC=O (stereo not given) | 12.4%
66 | CNC(=O)O/N=C(\N)Cc1csc2ccc(Cl)cc12 | 97.6% (active)
67 | O=c1c2ccccc2nc(/C=C/c2ccco2)n1-c1ccccc1O | -1.65%
68 | Cn1c(C(=O)N2CCC(C(=O)N3CCC4(CC3)OCCO4)CC2)cc2sccc21 | -1.94%
69 | O=C1NC(=O)N(Cc2ccco2)C(=O)/C1=C\c1ccc(-c2ccc(F)cc2)o1 | -9.82%

Row | Structure (SMILES) | inhibition
70 | Cc1cccc(-n2c(O)c(C=NC34CN5CN(CN(C5)C3)C4)c(=O)[nH]c2=O)c1 | -8.36%
71 | CN(C)C(=O)Oc1cc(=O)n2c3c(cccc13)CCC2 | 19.2%
72 | Cc1cccc2c(CCN)c[nH]c12 | 13.4%
73 | O=Cc1cn(Cc2ccc(F)cc2Cl)c2ccccc12 | 50.9% (active)
74 | O=C(O)c1ccccc1NC(=O)C1C2CCC(O2)C1C(=O)O (stereo not given) | 40.4%
75 | COc1ccc(CCn2c(O)c(C=NC3CC3)c(=O)[nH]c2=O)cc1OC | 24.7%
76 | CCCn1c(C(=O)c2ccccc2OC)nc2ccccc21 | 10.6%
77 | COC(=O)N(c1ccc(OC)cc1)P1(=S)OCCC(C)O1 (stereo not given) | 7.17%
78 | CC(=O)N1CN2CN(C(C)=O)CC(C(=O)c3ccc(Br)cc3)(C2)C1 | 26.2%
79 | O=C1NC(=O)C(CCc2ccccn2)(Cc2cccc(Cl)c2Cl)C(=O)N1c1ccc(Br)cc1 (stereo not given) | 17.3%
80 | CCCCCn1c(=O)c(C(=O)NCc2ccccn2)c(O)c2ccccc21 | 13.9%
81 | c1ccc(C2NCc3ccccc3-n3cccc32)cc1 (stereo not given) | 19.8%
82 | CN1CCC(N(C)Cc2cccnc2)CC1 | -0.974%
83 | CC(C(=O)Nc1ccc(Cl)cc1Cl)N1CC=C(c2ccccc2)CC1 (stereo not given) | -0.882%
84 | O=C(NC(c1ccc(Cl)cc1)P(=O)(Oc1ccccc1)Oc1ccccc1)OCc1ccccc1 (stereo not given) | 18.9%
85 | CC(=O)NC(=O)NC(C)Cc1ccccc1 (stereo not given) | 15.7%
86 | O=C(c1cc(-c2ccncc2)nc2ccccc12)N1CCC2(CC1)OCCO2 | -28.6%
87 | c1cc2c(cc1C1OCC3C(c4ccc5c(c4)OCO5)OCC13)OCO2 (stereo not given) | 1.17%
88 | O=c1[nH]c(=O)n(-c2ccccc2)c(O)c1C=NC12CN3CN(CN(C3)C1)C2 | -21.9%
89 | COc1cc(-n2c(=S)[nH]c3ccc(C)cc3c2=O)c(Cl)cc1Cl | 40.1%
90 | O=C(O)COc1ccccc1/C=C1\C(=O)NC(=O)N(CCC2=CCCCC2)C1=O | 2.61%
